The test system of the first assay is TBK1. The settings on record: concentration: 1 μM, replicates: in singlicate; n = 1.
For `O=C(Nc1n[nH]c2nc(-c3nccs3)c(Br)cc12)C1CC1` [SB-742251], the “%Inh” value was determined as 0%.

As for `Nc1nc(-c2nccs2)c(-c2ccnc3ccccc23)s1` [GW693542], the “%Inh” value was determined as 5%.

As for `CC(C)(C)c1ccc(C(=O)Nc2cn3cc(-c4cccnc4)ccc3n2)cc1`, the “%Inh” value amounted to 40%.

Consider `Cn1ccc2ncnc(Oc3ccc(NC(=O)Nc4ccccc4)cc3)c21`, for which the “%Inh” value is 30%.

On to `Cl.c1ccc(-c2n[nH]cc2-c2ccnc(-c3ccc(CN4CCOCC4)cc3)c2)nc1` [GW776245], for which the “%Inh” value stood at 61%.

Consider `COc1cc2ncn(-c3cc(OCC4CCCO4)c(C(N)=O)s3)c2cc1OC` (stereo not drawn) [GSK204607], for which the “%Inh” value is reported as 23%.

Take `COc1ccc(C2=C(Nc3cccc(C(=O)O)c3)C(=O)NC2=O)cc1` [SB-390765]: the “%Inh” value is reported as 11%.

Consider `Fc1cc(Cl)ccc1Nc1ccnc2cc(-c3ccc(CN4CCCCC4)o3)ccc12` [GW560116], for which the “%Inh” value was 14%.

`O=c1cc(N2CCOCC2)nc2n(Cc3cccc(Cl)c3Cl)ccn12` [GSK2286295]: the “%Inh” value is 19%.

With `O=C(Nc1ccccc1)Nc1cccc(Oc2ccc3nccn3n2)c1`, the “%Inh” value was 10%.

Consider `Nc1ncnc2[nH]c(-c3ccccc3)nc12` [AH5015], for which the “%Inh” value was 10%.

With `Cc1cccc(-c2nc(-c3ccc(S(C)(=O)=O)cc3)sc2-c2ccnc(NCCc3ccccc3)c2)c1`, the “%Inh” value turned out to be 24%.

Regarding `O=C(Nc1n[nH]c2cc(-c3cccc(F)c3F)ccc12)C1CC1` [SB-733894], the “%Inh” value turned out to be 18%.

`CN1C(=O)C(Nc2ccc(Cl)c(C(=O)O)c2)=C(c2ccc(Cl)cc2)C1=O` [SB-404290]: the “%Inh” value is reported as 27%.

On to `Cn1cncc1-c1ccc2ncnc(Nc3ccc(OCc4ccccc4)cc3)c2c1` [GW320571], for which the “%Inh” value turned out to be 0%.

On to `Cn1ccc2ncnc(Oc3cccc(C(=O)Nc4ccccc4)c3)c21`, for which the “%Inh” value is listed as 0%.

`Fc1cc(Cl)ccc1Nc1ccnc2cc(I)ccc12` [GW551191]: the “%Inh” value is 11%.

Consider `COc1cc2ncnc(Nc3ccc4nc(-c5ccccc5)[nH]c4c3)c2cc1OC.Cl` [GW282450], for which the “%Inh” value is given as 12%.

On to `COc1cccc(-c2cc(-c3c[nH]nc3-c3ccccn3)ccn2)c1` [GW680338], for which the “%Inh” value is 0%.

Turning to `COc1ccc(CNC(=O)NC2CCN(c3ccnc(Nc4cc(OC)c(OC)c(OC)c4)n3)C2)cc1` (stereo not drawn) [GSK1379748], the “%Inh” value came to 15%.

The test system of the next assay is TEC. The settings on record: concentration: 1 μM, replicates: in singlicate; n = 1.
Turning to `O=C(Nc1n[nH]c2nc(-c3nccs3)c(Br)cc12)C1CCCC1` [SB-742609], the “%Inh” value was 0%.

Consider `CC1=C(C(=O)Nc2cc3cn[nH]c3cc2F)C(c2ccc(C(F)(F)F)cc2)CC(=O)N1` (stereo not drawn) [GSK429286], for which the “%Inh” value is reported as 18%.

For `CSc1nn2c(=O)cc(N3CCOCC3)nc2n1Cc1cccc(C(F)(F)F)c1C` [GSK2363608], the “%Inh” value is listed as 7%.

`Cl.O=C(Nc1cccc(-c2nn3ncccc3c2-c2ccnc(Nc3cccnc3)n2)c1)c1c(F)cccc1F` [GSK312879]: the “%Inh” value stood at 13%.

For the molecule `Cc1ccc(NC(=O)Nc2cccc(Cl)c2)cc1-c1ccc(C(=O)Nc2ccncc2)cc1` [GSK1398468], the “%Inh” value is listed as 13%.

On to `CC(=O)Nc1nc2cnc(Nc3cc(NC(=O)c4cccc(CCC#N)c4)ccc3C)nc2s1`, for which the “%Inh” value was 10%.

As for `COc1cccc(NC(=O)NC2CCN(c3ccnc(Nc4ccc(F)cc4)n3)C2)c1` (stereo not drawn) [GSK1379721], the “%Inh” value was determined as 0%.

On to `CS(=O)(=O)c1ccc(-c2nc3n(c2-c2ccncc2)CCC3)cc1` [SKF-105942], for which the “%Inh” value is 7%.

Consider `CCCc1ccc(S(=O)(=O)NC2CCN(c3ccnc(Nc4ccc(F)cc4)n3)C2)cc1` (stereo not drawn) [GSK1379715], for which the “%Inh” value is listed as 0%.

For the molecule `O=S(=O)(c1ccc(-c2ccnc3[nH]ccc23)cc1)N1CCCC1` [GSK846226], the “%Inh” value amounted to 4%.

Turning to `Cc1ccc(NC(=O)Nc2cc(C(C)(C)C)nn2-c2ccccc2)cc1` [GSK1014915], the “%Inh” value is 11%.

On to `CN(C)CCN(C)C(=O)c1cc(-c2ccncc2)c(-c2ccc(Cl)c(O)c2)o1.Cl.Cl` [SB-710397], for which the “%Inh” value is listed as 6%.

As for `O=C(O)COc1ncnc2cc(-c3ccc4[nH]ncc4c3)sc12`, the “%Inh” value worked out at 0%.

For `Cc1cccc(-c2nc(C)cc(Nc3ccncc3)n2)n1` [GSK257997], the “%Inh” value amounted to 0%.

As to `O=C(Nc1n[nH]c2nc(-c3nccs3)c(Br)cc12)C1CC1` [SB-742251], the “%Inh” value stood at 14%.

Consider `Nc1nc(-c2nccs2)c(-c2ccnc3ccccc23)s1` [GW693542], for which the “%Inh” value is given as 16%.

In the case of `CC(C)(C)c1ccc(C(=O)Nc2cn3cc(-c4cccnc4)ccc3n2)cc1`, the “%Inh” value is recorded as 10%.

On to `Cn1ccc2ncnc(Oc3ccc(NC(=O)Nc4ccccc4)cc3)c21`, for which the “%Inh” value stood at 0%.

Consider `Cl.c1ccc(-c2n[nH]cc2-c2ccnc(-c3ccc(CN4CCOCC4)cc3)c2)nc1` [GW776245], for which the “%Inh” value is listed as 17%.

Regarding `COc1cc2ncn(-c3cc(OCC4CCCO4)c(C(N)=O)s3)c2cc1OC` (stereo not drawn) [GSK204607], the “%Inh” value stood at 0%.

Consider `COc1ccc(C2=C(Nc3cccc(C(=O)O)c3)C(=O)NC2=O)cc1` [SB-390765], for which the “%Inh” value was 10%.

Take `Fc1cc(Cl)ccc1Nc1ccnc2cc(-c3ccc(CN4CCCCC4)o3)ccc12` [GW560116]: the “%Inh” value stood at 5%.

Turning to `O=c1cc(N2CCOCC2)nc2n(Cc3cccc(Cl)c3Cl)ccn12` [GSK2286295], the “%Inh” value is 0%.

Consider `O=C(Nc1ccccc1)Nc1cccc(Oc2ccc3nccn3n2)c1`, for which the “%Inh” value turned out to be 0%.

`Nc1ncnc2[nH]c(-c3ccccc3)nc12` [AH5015]: the “%Inh” value worked out at 28%.

Consider `Cc1cccc(-c2nc(-c3ccc(S(C)(=O)=O)cc3)sc2-c2ccnc(NCCc3ccccc3)c2)c1`, for which the “%Inh” value is given as 0%.

Regarding `O=C(Nc1n[nH]c2cc(-c3cccc(F)c3F)ccc12)C1CC1` [SB-733894], the “%Inh” value was determined as 4%.

Take `CN1C(=O)C(Nc2ccc(Cl)c(C(=O)O)c2)=C(c2ccc(Cl)cc2)C1=O` [SB-404290]: the “%Inh” value is 0%.

Regarding `Cn1cncc1-c1ccc2ncnc(Nc3ccc(OCc4ccccc4)cc3)c2c1` [GW320571], the “%Inh” value turned out to be 6%.

As for `Cn1ccc2ncnc(Oc3cccc(C(=O)Nc4ccccc4)c3)c21`, the “%Inh” value was 11%.

With `Fc1cc(Cl)ccc1Nc1ccnc2cc(I)ccc12` [GW551191], the “%Inh” value is 22%.

`COc1cc2ncnc(Nc3ccc4nc(-c5ccccc5)[nH]c4c3)c2cc1OC.Cl` [GW282450]: the “%Inh” value is recorded as 0%.

On to `COc1cccc(-c2cc(-c3c[nH]nc3-c3ccccn3)ccn2)c1` [GW680338], for which the “%Inh” value was found to be 0%.

Regarding `COc1ccc(CNC(=O)NC2CCN(c3ccnc(Nc4cc(OC)c(OC)c(OC)c4)n3)C2)cc1` (stereo not drawn) [GSK1379748], the “%Inh” value is on record as 0%.

Source of the values: PMC5540273 (PLoS ONE, 2017).
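Also: KINOMEscan kinase panel screen.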
